Measurements as given in PubChem BioAssay (NCATS).
Where “and” joins values, the source holds several entries; their conditions need not be identical. Identical values can stand only once. Results filed as inconclusive are left out. Calls of active or inactive are those of the source. Unless noted, calls follow the shape of the full dose curve.

What was measured:
[1] = biological target: Retinoic acid receptor RXR-alpha (Homo sapiens) (UniProt P19793); assay: qHTS assay for small molecule agonists of retinoid X receptor alpha signaling (AID 588544)
Retinoic acid receptor RXR-alpha (Homo sapiens), sequence (P19793 whole entry, looked up): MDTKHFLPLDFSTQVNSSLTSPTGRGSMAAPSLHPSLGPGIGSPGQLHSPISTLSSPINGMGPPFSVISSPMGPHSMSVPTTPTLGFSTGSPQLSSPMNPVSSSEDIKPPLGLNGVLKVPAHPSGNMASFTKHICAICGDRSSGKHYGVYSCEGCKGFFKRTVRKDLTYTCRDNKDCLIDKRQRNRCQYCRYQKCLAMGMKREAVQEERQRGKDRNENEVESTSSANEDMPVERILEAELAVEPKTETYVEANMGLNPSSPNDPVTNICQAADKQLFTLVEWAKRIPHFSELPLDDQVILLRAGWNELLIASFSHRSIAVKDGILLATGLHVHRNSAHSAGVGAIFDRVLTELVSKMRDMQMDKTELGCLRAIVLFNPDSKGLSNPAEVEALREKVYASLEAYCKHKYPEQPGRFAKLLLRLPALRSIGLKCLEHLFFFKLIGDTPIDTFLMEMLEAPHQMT

[2] = biological target: Voltage-gated inwardly rectifying potassium channel KCNH2 (Homo sapiens) (UniProt Q12809); assay: qHTS Assay for Small Molecule Inhibitors of the Human hERG Channel Activity (AID 588834; active = well fitted curve in the direction sought with a large enough effect; an effect the other way counts as inactive or inconclusive;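 also: top concentration of the series differs between compounds; lower thallium flux fluorescence means stronger hERG block; nearly all actives have a fitted effect of over 50% in size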)
Voltage-gated inwardly rectifying potassium channel KCNH2 (Homo sapiens), sequence (Q12809 whole entry, looked up): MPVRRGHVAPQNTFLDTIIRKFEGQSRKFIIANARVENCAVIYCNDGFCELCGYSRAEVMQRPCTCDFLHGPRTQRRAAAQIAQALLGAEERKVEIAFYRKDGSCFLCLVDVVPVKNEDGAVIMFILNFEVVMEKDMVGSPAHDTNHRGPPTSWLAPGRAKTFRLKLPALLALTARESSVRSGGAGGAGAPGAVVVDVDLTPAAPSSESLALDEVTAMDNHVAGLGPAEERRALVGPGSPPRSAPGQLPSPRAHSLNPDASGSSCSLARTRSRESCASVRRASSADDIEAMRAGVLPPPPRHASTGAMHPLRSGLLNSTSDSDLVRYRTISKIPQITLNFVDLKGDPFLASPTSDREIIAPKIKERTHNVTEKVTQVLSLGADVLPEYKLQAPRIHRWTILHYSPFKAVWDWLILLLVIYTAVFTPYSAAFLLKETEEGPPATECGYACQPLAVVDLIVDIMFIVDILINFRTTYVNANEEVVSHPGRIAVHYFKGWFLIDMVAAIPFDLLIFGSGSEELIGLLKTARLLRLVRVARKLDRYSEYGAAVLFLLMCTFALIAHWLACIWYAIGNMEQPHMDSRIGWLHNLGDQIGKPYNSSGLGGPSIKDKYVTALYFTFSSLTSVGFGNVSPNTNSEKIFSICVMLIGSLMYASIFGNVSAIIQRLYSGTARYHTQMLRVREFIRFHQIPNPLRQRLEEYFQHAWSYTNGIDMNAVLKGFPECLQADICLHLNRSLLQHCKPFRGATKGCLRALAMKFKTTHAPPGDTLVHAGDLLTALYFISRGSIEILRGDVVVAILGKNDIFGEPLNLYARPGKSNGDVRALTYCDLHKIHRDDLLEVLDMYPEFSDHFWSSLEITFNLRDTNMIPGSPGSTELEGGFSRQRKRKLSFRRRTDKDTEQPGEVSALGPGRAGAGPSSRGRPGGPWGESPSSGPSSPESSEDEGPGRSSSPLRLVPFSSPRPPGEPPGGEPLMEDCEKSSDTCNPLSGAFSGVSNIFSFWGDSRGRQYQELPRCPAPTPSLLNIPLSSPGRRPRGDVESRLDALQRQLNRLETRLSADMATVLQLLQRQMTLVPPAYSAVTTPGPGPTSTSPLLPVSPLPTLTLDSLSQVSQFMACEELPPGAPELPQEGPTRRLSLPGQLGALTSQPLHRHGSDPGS
Method in brief: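 U2OS cells BacMam-transduced with hERG, 2000 cells/well, compound ~10 min at 37 °C before stimulation buffer. FluxOR thallium flux fluorescence read kinetically on FDSS; decrease indicates block; AC50 from Hill fits.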

[3] = qHTS assay for small molecule agonists of the antioxidant response element (ARE) signaling pathway (AID 651741; active = well fitted activation curve with a large enough effect in the signal ratio; the % refers to the signal ratio; also: potency is read from the fitted curve at half-maximal effect)
Method in brief: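 ARE-bla HepG2 cells (beta-lactamase reporter under ARE control) were plated at 2,000 cells/well, preincubated 5 h at 37 C/5% CO2, then treated with DMSO-dissolved compounds for 16 h at 37 C; LiveBLAzer B/G FRET substrate added, fluorescence read after 2 h at room temperature.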

[4] = qHTS assay for small molecule activators of the p53 signaling pathway (AID 651743; active = well fitted activation curve with a large enough effect in the signal ratio, not every such curve was filed as active; the % refers to the signal ratio; also: potency is read from the fitted curve at half-maximal effect); conditions: HCT-116 p53RE-bla, beta-lactamase FRET ratio, 16 h; activation: stronger effect = higher value
Method in brief: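 p53RE-bla HCT-116 cells with a stably integrated beta-lactamase reporter under p53 response elements were plated, rested 5 hours at 37 C/5% CO2, then exposed to compounds in DMSO for 16 hours at 37 C. LiveBLAzer B/G FRET substrate was read after 2 hours at room temperature.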

[5] = qHTS assay for small molecule disruptors of the mitochondrial membrane potential - 1 hr assay (AID 651754); also: potency is read from the fitted curve at half-maximal effect; nearly all actives have a fitted effect of over 35% in size
Method in brief: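 HepG2 cells, attached overnight at 37C, were exposed to compound or DMSO vehicle for 1 hr at 37C, 5% CO2, then stained with Mito-MPS dye for 30 min. Red aggregate versus green monomer fluorescence reports membrane potential.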

[6] = qHTS assay for small molecule disruptors of the mitochondrial membrane potential - 5 hr assay (AID 651755); also: potency is read from the fitted curve at half-maximal effect; nearly all actives have a fitted effect of over 40% in size
Method in brief: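 HepG2 cells, attached overnight at 37C, were exposed to compound or DMSO for 5 hr at 37C, 5% CO2. Mito-MPS dye was then added for 30 min, and fluorescence read at 490/535 nm (monomers) and 540/590 nm (aggregates).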

[7] = qHTS assay to identify small molecules that stimulate interleukin-8 (IL-8) secretion (AID 651758; active = well fitted activation curve with a large enough effect in the signal ratio; the % refers to the signal ratio; also: potency is read from the fitted curve at half-maximal effect)
Method in brief: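 THP-1, 2000 cells/well; cpd 16 h, 37 C; add cryptate + XL665 anti-IL-8 Abs; RT 1-3 h; TR-FRET read.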

[8] = qHTS assay for environmental chemicals that activate the Aryl hydrocarbon Receptor (AhR) signaling pathway (AID 651777; active = well fitted curve in the direction sought with a large enough effect; an effect the other way counts as inactive or inconclusive; also: potency is read from the fitted curve at half-maximal effect; nearly all actives have a fitted effect of over 15% in size); conditions: 1A2-DRE human hepatoma cells, luciferase, 24 h; activation: stronger effect = higher value
Method in brief: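 Luminescence (One-Glo, 30 min, room temperature) reports AhR-driven luciferase in stably transfected human hepatoma cells bearing DRE and CYP1A2 promoter. Cells (1,200/well) were treated with compound for 24 hr at 37 C in qHTS format.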

[9] = biological target: Nuclear receptor ROR-gamma (Homo sapiens) (UniProt P51449); assay: qHTS assay for small molecule antagonists of the retinoid-related orphan receptor gamma (ROR-gamma) signaling pathway (AID 651802; active = well fitted curve in the direction sought with a large enough effect; an effect the other way counts as inactive or inconclusive; also: potency is read from the fitted curve at half-maximal effect; nearly all actives have a fitted effect of over 60% in size)
Nuclear receptor ROR-gamma (Homo sapiens), sequence (P51449 whole entry, looked up): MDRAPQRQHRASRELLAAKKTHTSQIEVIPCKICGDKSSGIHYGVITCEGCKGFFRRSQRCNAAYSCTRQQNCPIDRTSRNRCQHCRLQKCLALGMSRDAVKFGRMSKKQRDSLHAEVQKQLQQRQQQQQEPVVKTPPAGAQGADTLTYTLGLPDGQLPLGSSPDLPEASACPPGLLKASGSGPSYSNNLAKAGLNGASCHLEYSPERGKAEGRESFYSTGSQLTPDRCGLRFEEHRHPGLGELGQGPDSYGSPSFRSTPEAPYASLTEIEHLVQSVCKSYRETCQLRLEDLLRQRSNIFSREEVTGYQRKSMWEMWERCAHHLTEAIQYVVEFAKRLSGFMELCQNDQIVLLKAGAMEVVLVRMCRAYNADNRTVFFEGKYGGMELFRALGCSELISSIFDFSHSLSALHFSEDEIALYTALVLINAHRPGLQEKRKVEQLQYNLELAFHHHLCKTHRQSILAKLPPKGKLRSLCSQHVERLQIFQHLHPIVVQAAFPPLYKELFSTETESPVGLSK
Method in brief: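 CHO cells carrying TET-inducible ROR-gamma and an ROR response element–luciferase reporter were exposed to compound, then induced with doxycycline. After 16hr at 37C, luminescence was read; lower signal indicates antagonism.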

[10] = biological target: Arylsulfatase A (Homo sapiens) (UniProt P15289); assay: qHTS screen for enhancers of Arylsulfatase A (ASA1): LOPAC Validation Assay (AID 720538; active = well fitted curve in the direction sought with a large enough effect; an effect the other way counts as inactive or inconclusive)
Arylsulfatase A (Homo sapiens), sequence (P15289 whole entry, looked up): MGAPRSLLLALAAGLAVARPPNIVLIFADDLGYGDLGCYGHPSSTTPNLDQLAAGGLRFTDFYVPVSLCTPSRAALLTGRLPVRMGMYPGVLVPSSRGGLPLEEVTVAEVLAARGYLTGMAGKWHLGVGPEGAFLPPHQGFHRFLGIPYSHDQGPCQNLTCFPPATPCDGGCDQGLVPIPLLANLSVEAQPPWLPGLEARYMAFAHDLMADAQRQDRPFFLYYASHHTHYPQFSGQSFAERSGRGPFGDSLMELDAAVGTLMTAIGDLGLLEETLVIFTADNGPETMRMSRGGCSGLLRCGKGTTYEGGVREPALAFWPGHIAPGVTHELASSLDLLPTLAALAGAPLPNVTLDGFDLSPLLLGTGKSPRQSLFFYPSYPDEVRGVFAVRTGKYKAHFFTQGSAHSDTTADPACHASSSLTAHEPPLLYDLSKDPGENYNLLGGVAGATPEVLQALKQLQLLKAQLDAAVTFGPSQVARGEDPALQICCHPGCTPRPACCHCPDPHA
Method in brief: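 SV40-transformed fibroblasts from an MLD patient (ASA-I179S) were treated with compound for 48 h at 37 C. They were then lysed with 0.5 mM pNCS substrate (final) for 14 h at room temperature and stopped with NaOH; signal read by fluorescence (Ex 525/Em 598 nm), with increase denoting enhanced activity.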

[11] = qHTS profiling of the MIPE4 collection as inhibitors of Plasmodium falciparum (3D7) proliferation (AID 743344; call rule not given here); conditions: P. falciparum 3D7 in erythrocytes, SYBR Green DNA fluorescence, 72 h; at 28.5 µM (top of the series) unless noted
Method in brief: (§1)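 Erythrocytes infected with P. falciparum (0.3% parasitemia, 2.5% hematocrit) incubated with compounds 72 h at 37 C, 5% CO2. Lysis with saponin/Triton buffer containing SYBR Green I, overnight at room temperature in the dark; DNA fluorescence (485/535 nm) normalised to 0.29 uM artemisinin and DMSO.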

[12] = qHTS profiling of the MIPE4 collection as inhibitors of Plasmodium falciparum (DD2) proliferation (AID 743345; call rule not given here); conditions: P. falciparum Dd2 in erythrocytes, SYBR Green DNA, 72 h; at 28.5 µM (top of the series) unless noted
Method in brief: as §1

[13] = qHTS profiling of the MIPE4 collection as inhibitors of Plasmodium falciparum (DD2) proliferation (Rep 2) (AID 743346; call rule not given here); conditions: P. falciparum Dd2 in erythrocytes, SYBR Green DNA, 72 h; at 28.5 µM (top of the series) unless noted
Method in brief: as §1

[14] = qHTS for Inhibitors of the Functional Ribonucleoprotein Complex (vRNP) of Lassa (LASV) Arenavirus: LASV Primary Screen - GLuc reporter signal (AID 1347082; calls by dose curve; tested in HEK293 reporter line; also: nearly all actives have a fitted effect of over 60% in size)
[15] = qHTS for Inhibitors of the Functional Ribonucleoprotein Complex (vRNP) of Lassa (LASV) Arenavirus: Viability assay - alamar blue signal for LASV Primary Screen (AID 1347083; calls by dose curve; tested in HEK293 reporter line; also: nearly all actives have a fitted effect of over 80% in size)
[16] = qHTS for Inhibitors of the Functional Ribonucleoprotein Complex (vRNP) of Lymphocytic Choriomeningitis Arenaviruses (LCMV): Viability assay - alamar blue signal for LCMV Primary Screen (AID 1347085; calls by dose curve; tested in HEK293 reporter line; also: nearly all actives have a fitted effect of over 80% in size)
[17] = biological target: Nucleoprotein (Lymphocytic choriomeningitis virus (strain Armstrong)) (UniProt P09992); assay: qHTS for Inhibitors of the Functional Ribonucleoprotein Complex (vRNP) of Lymphocytic Choriomeningitis Arenaviruses (LCMV): LCMV Primary Screen - GLuc reporter signal (AID 1347086); also: nearly all actives have a fitted effect of over 70% in size
Nucleoprotein (Lymphocytic choriomeningitis virus (strain Armstrong)), sequence (P09992 whole entry, looked up): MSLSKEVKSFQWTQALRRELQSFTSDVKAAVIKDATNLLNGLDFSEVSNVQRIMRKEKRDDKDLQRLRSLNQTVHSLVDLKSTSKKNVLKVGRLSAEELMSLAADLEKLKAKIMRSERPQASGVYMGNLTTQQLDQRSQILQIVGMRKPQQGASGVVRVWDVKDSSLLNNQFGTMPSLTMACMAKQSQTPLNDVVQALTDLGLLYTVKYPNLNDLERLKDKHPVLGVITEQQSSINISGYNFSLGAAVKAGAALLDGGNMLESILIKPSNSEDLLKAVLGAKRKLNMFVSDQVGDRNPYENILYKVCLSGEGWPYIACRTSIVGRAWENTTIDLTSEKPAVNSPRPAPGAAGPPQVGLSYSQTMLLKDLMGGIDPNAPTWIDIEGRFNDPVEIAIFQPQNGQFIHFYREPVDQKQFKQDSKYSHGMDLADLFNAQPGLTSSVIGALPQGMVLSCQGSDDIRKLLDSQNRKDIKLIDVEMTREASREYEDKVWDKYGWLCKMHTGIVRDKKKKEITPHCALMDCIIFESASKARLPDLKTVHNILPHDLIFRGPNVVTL

[18] = Cytotoxicity counterscreen for inhibitors of SARS-CoV-2 cell entry (AID 1645845); also: nearly all actives have a fitted effect of over 50% in size
Method in brief: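 Expi293F/hACE2 cells seeded overnight; cpd pin-transferred in DMSO, 1 h preincubation, + media, 48 h 37 C 5% CO2; ATPLite 1step luminescence; normalized to cells and no cells.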

[19] = Primary qHTS to identify inhibitors of SARS-CoV-2 cell entry (AID 1645846); conditions: activity change, negative = inhibition: at 57.1 µM (top of the series) unless noted; also: nearly all actives have a fitted effect of over 45% in size
Method in brief: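 HEK293 cells stably expressing human ACE2, pre-treated 1 h with compound, then infected with MLV particles pseudotyped with Wuhan-Hu-1 spike (C-terminal 19-aa truncation). Luciferase luminescence after 48 h at 37 °C, normalised to spike PP and bald PP.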

Cc1cc(O)c2c(c1)C(=O)c1cc(O)cc(O)c1C2=O
90.9%: parasite growth remaining, % of DMSO control (lower = more inhibition) [12]
76.8%: parasite growth, % of DMSO control [11]
3.76%: activity change, negative = inhibition [19]
inactive: outcome [1] | Potency [2] | Potency [10] | Potency [14] | Potency [15] | Potency [16] | Potency [17] | Potency [18]
active: Potency [3] 9.69 µM and 18.8 µM | Potency [4] 15.8 µM and 22.4 µM | Potency [5] 2.98 µM | Potency [6] 3.76 µM | Potency [7] 66.8 µM | Potency [8] 44.7 µM | Potency [9] 42.2 µM
66.9%: parasite growth, % of control (lower = inhibition) [13]
